Assay results as given in PubChem BioAssay AID1878 (Sanford-Burnham Center for Chemical Genomics, 2009).
Out of some 1,000 compounds screened, about 200 (20%) were called active. Not all results are given here. Measured potencies and affinities stand elsewhere. A number with no mark means an inactive call. Cut-off read from the data, not from the text of the source: active = inhibition above about 55%; inactive = the rest.

target: Dual specificity protein phosphatase 3 (Homo sapiens) (UniProt P51452); test: VHR1 phosphatase inhibitors, biochemical (AID 1878); conditions: recombinant VHR phosphatase, fluorogenic substrate; at 13.3 µM; active compounds read high
Sequence (P51452 whole entry, looked up): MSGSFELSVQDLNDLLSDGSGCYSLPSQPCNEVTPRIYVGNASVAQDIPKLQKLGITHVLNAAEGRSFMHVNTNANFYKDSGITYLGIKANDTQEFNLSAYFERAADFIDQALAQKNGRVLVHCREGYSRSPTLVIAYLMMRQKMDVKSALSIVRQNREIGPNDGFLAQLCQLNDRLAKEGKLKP

Row | Compound | inhibition
1 | CCC(=O)NC1=C(Nc2ccc(N)cc2)C(=O)c2ccccc2C1=O | -7.2%
2 | O=C(CCN1C(=O)/C(=C\C=C\c2ccccc2)SC1=S)Nc1ccc(C(=O)O)cc1 | 98.7% (active)
3 | COc1nc(C)cc(C)c1S(=O)(=O)c1ccccc1 | 6.1%
4 | Oc1ccc(C23CC4CC(CC(C4)C2)C3)cc1O | 5.9%
5 | Cc1ccccc1CCN1CCCC(CN(C)C(=O)C(=O)c2ccco2)C1 (stereo not drawn) | 9.9%
6 | CC(C)OC(=O)CCCNc1ccc([N+](=O)[O-])cc1[N+](=O)[O-] | 5.9%
7 | O/N=C/c1ccc2cccc(OCc3ccccc3)c2n1 | -5.4%
8 | CN(C(=O)CSc1cn(CC(=O)N2CCOCC2)c2ccccc12)c1ccccc1 | -6.1%
9 | Cn1c(=O)[nH]c(=O)c2c1[nH]c(=S)n2CCCc1ccccc1 | 2.5%
10 | O=C(NC(=S)Nc1ccc(CN2CCCCC2)cc1)c1cccc(OCc2ccccc2)c1 | -29.4%
11 | O=C1COc2ccc(S(=O)(=O)N3CCC(C(=O)NCc4ccc(F)cc4)CC3)cc2N1 | -1.8%
12 | COC(=O)c1cccc(CSC(=S)N2CCCC2)c1 | -7.9%
13 | Cc1ccc(-c2nnn3c2nc(NCCc2ccc(S(N)(=O)=O)cc2)c2ccccc23)cc1 | 98.7% (active)
14 | COc1ccc(C(CC(=O)Nc2ccccn2)N2Cc3ccccc3C2=O)cc1 (stereo not drawn) | 2.3%
15 | O=C(Nc1ccccc1-c1nnn(CC(=O)N2CCOCC2)n1)c1ccc(F)cc1 | -1.6%
16 | COc1ccc(/C=C2\N=C(C)OC2=O)cc1OC | -5.7%
17 | c1ccc(-c2nnsc2-c2ccccc2)cc1 | -7.8%
18 | CCOc1cc(C2Nc3ccccc3NC3=C2C(=O)CC(C)(C)C3)ccc1OC(C)=O (stereo not drawn) | -4.7%
19 | COc1cc(NC(=O)CN2C(=O)COc3ccc(S(=O)(=O)N4CCCCC4)cc32)cc(OC)c1 | -1.8%
20 | COc1cc(OC)nc(Oc2ccc(N)c(C)c2)n1 | 17.4%
21 | CCOC(=O)C1=C(N)Oc2ccc3ccccc3c2C1c1cccc(O)c1 (stereo not drawn) | -5.7%
22 | CSc1sccc1/C=C(/C#N)C(=O)c1ccco1 | 28.9%
23 | CCCC(=O)Nc1c(-c2ccc(C)cc2)c(=O)c2ccccc2n1C | 2.1%
24 | CC1=C(C(=O)OC(C)C)C(c2ccccc2)NC(=O)N1C (stereo not drawn) | 6.5%

Row | Compound | inhibition
25 | COCCCN(CC(=O)Nc1ccc(N2CCOCC2)cc1)S(=O)(=O)c1ccc(Cl)cc1 | -3.7%
26 | CCc1ccccc1S(=O)(=O)c1c(C)cc(C)nc1Cl | -1.3%
27 | O=C(O)c1ccc(Nc2nc(-c3ccc([N+](=O)[O-])cc3)nc3ccccc23)cc1 | 97.6% (active)
28 | CCCNC(=O)CN1C(=O)COc2ccc(S(=O)(=O)N3CC(C)CC(C)C3)cc21 (stereo not drawn) | 5%
29 | N#Cc1c(-c2cccs2)nc(SCC(=O)c2ccc(Br)cc2)[nH]c1=O | 95.4% (active)
30 | CCC(C)Nc1nc2ccccc2n2c(C)nnc12 (stereo not drawn) | 26.9%
31 | CC#CC#Cc1cccc(=O)o1 | 42.9%
32 | Oc1ccc(N2CCN(Cc3nc4ccccc4[nH]3)CC2)cc1 | -15.2%
33 | COc1ccc(N=C2C(=O)Nc3ccc(C)c(Br)c32)cc1 | 7.8%
34 | COc1cc(CNc2ccc(N3CCOCC3)cc2)ccc1OCC(=O)NC(C)(C)C | 2.1%
35 | CCCc1cc(SCC(=O)Nc2c(C)n(C)n(-c3ccccc3)c2=O)n2c(nc3ccccc32)c1C#N | 98.7% (active)
36 | COc1cccc(CNC(=O)C2CCN(c3nn4c(=O)cc(C)nc4s3)CC2)c1 | -8.6%
37 | CC(=O)Nc1c(-c2ccccc2)c2cc(Br)ccc2[nH]c1=O | -0.4%
38 | Nc1nonc1-c1nc2ccccc2n1CC(=O)N/N=C/c1ccc(-c2cccc(C(=O)O)c2)o1 | 73.2% (active)
39 | CC(C)CCN1CCC(n2nccc2NC(=O)C2CCOC2)CC1 (stereo not drawn) | -5.2%
40 | COc1ccc(Cn2c(-c3ccc(C)cc3)nc3c(c(=O)c4ccccc4n3C)c2=O)cc1 | 85.9% (active)
41 | CC1=C(C(=O)Nc2cccc(C(=O)N3CCC(C(N)=O)CC3)c2)SCCO1 | 4.8%
42 | COc1ccc(OCC(O)CN(CC(O)COc2ccc(OC)cc2)c2cccc(O)c2)cc1 (stereo not drawn) | 3.9%
43 | O=[N+]([O-])c1ccc(N2N=C(c3ccccc3)CC2c2ccccc2O)cc1 (stereo not drawn) | 6%
44 | CCC1CCCCN1CCCNC(=O)c1ccc2c(c1)NC(=O)CN2C (stereo not drawn) | -26.5%
45 | Cc1cc2c(cc3c(=O)n(CC(=O)NCCCN4CC(C)CC(C)C4)ncn32)s1 (stereo not drawn) | -3.8%
46 | CS(=O)(=O)/C(C#N)=C/c1cccn1S(=O)(=O)c1ccccc1 | -10.1%
47 | COC(=O)c1sccc1NC(=O)Nc1ccc(C)cc1C | -7.1%
48 | CSc1ncccc1C(=O)NC1CCN(Cc2ccccc2)CC1 | 2.3%

Row | Compound | inhibition
49 | Nc1ccc(C(=O)N(CCO)CCO)cc1 | 4.4%
50 | CC(C)[C@H](NC(=O)c1ccco1)C(=O)NCc1ccccc1 | 6%
51 | Cc1cc(NC(=O)CCSc2ccc(Cl)cc2)no1 | 2.1%
52 | CC1CC(C)CN(CCCNC(=O)c2ccc(CNS(=O)(=O)c3ccc(F)cc3)cc2)C1 (stereo not drawn) | 2.4%
53 | O=C(Cn1ncc2c([nH]c3ccccc32)c1=O)N1CCOCC1 | 16.5%
54 | CSCCC1NC(=S)N(Cc2ccccc2)C1=O (stereo not drawn) | -5.4%
55 | Cc1nc([N+](=O)[O-])cn1Cc1cccc2ccccc12 | -13.3%
56 | COc1ccc(-c2cc3nc4ccccc4n3c(N)c2C#N)cc1 | 95.4% (active)
57 | Cc1ccc(N2CCN(c3ncccc3[N+](=O)[O-])CC2)c(C)c1 | 8.1%
58 | CN(C(=O)COC(=O)c1cc(F)c(F)cc1Cl)c1ccccc1 | -7.5%
59 | CCC(C)N(C(=O)c1csnn1)C(C(=O)NC1CCCC1)c1ccccc1F (stereo not drawn) | 10%
60 | O=C(O)CCSC1CC(=O)N(c2ccccc2)C1=O (stereo not drawn) | 16.8%
61 | O=C(O)CCC(=O)N1N=C(c2ccccc2)CC1c1ccc(Br)cc1 (stereo not drawn) | -7.5%
62 | Cc1ccc2nc(/C(C#N)=C/c3ccc(-c4cccc([N+](=O)[O-])c4)o3)[nH]c2c1 | 96.4% (active)
63 | Cc1ccc2nc(-c3ccncc3)cc(C(=O)Nc3ccc(OC(F)F)cc3)c2c1 | 69.1% (active)
64 | CCN(CC)CCCN(Cc1cc2cc3c(cc2[nH]c1=O)OCO3)C(=S)NCCCN(C)C | -12.7%
65 | CCOc1ccc(C(=O)N2CCN(CCc3ccccc3)CC2)cc1OCC | 1.8%
66 | COc1ccccc1CCNC(=O)CNC(=O)c1ccc2ccccc2c1 | -4.1%
67 | CCOC(=O)c1sc2nc(C)nc(NCc3ccc(Cl)cc3)c2c1C | 0.5%
68 | COc1cc(CN2CCN(CC3CC3)CC2CCO)cc(OC)c1 (stereo not drawn) | -3.6%
69 | O=c1[nH]c2ccc(NS(=O)(=O)c3ccc(F)c(Cl)c3)cc2[nH]1 | -7.2%
70 | COCCN(CC1CCCN(C2Cc3ccccc3C2)C1)C(=O)CSC (stereo not drawn) | -11.6%
71 | COc1ccc(C(=O)NCc2nnc(SCC(=O)Nc3cc(OC)ccc3OC)o2)cc1 | -6.8%
72 | CCn1cc(C(=O)N2CCCC(N3CCN(c4cccc(C(F)(F)F)c4)CC3)C2)cn1 (stereo not drawn) | -9%

Row | Compound | inhibition
73 | COc1cc(N=Cc2c(CO)cnc(C)c2O)cc(OC)c1OC | -8.3%
74 | CC(C(=O)Nc1cccc(S(=O)(=O)N2CCOCC2)c1)N1CCN(C)CC1 (stereo not drawn) | -1.7%
75 | CN(CCO)CCOCCOc1cccc2ccccc12 | -15.7%
76 | CCC1C(=O)C(C)(C)C(=O)OC1c1ccc([N+](=O)[O-])cc1 (stereo not drawn) | -5.8%
77 | O=C(N/N=C/c1ccc([N+](=O)[O-])o1)c1cc2c(ccc3ccccc32)o1 | 98.8% (active)
78 | Cc1ccccc1NC(=O)CN1C(=O)S/C(=C\c2ccc(-c3cc(C(=O)O)ccc3C)o2)C1=O | 67.4% (active)
79 | Cc1ccc2c(c1)N(CC(=O)NCCCN1CCCCC1)C(=O)CO2 | 2.3%
80 | CCC(Sc1nnc(-c2ccco2)n1C)C(=O)Nc1nnc(C)s1 (stereo not drawn) | -1.6%
81 | COc1ccc(N(C(=O)CNC(=O)c2ccco2)C(C(=O)NC2CCCCC2)c2ccncc2)cc1 (stereo not drawn) | -11%
82 | O=C(CSc1nc(-c2ccc(F)cc2)nc2c1Cc1ccccc1O2)Nc1cccc(C(=O)O)c1 | 96.6% (active)
83 | CCCOc1ccc(-c2c(C(=O)N/N=C/c3cccnc3)nnn2-c2nonc2N)cc1 | 96.5% (active)
84 | COc1ccc(OC)c2c(C)cc(C)nc12 | -3.6%
85 | CN(C)c1nc(-c2ccccc2)c2cc(Cl)ccc2n1 | 9%
86 | Cc1ccc(S(=O)(=O)NC2CCCCCC2)cc1C(N)=O | -4.2%
87 | CC(C)OCCCNc1ncnc2c1nc1n2CCCC1 | -2.4%
88 | CCOC(=O)C1(Cc2ccccc2)CCCN(C(=O)c2ccc(-n3ccnc3)cc2)C1 (stereo not drawn) | -9.5%
89 | CCCCN(C)CCNC(=O)CCn1nc(-c2ccc(C)cc2)ccc1=O | 49.7%
90 | CCC(=O)N1CCc2cc(S(=O)(=O)NCCc3ccc(S(N)(=O)=O)cc3)ccc21 | 0.3%
91 | COc1cccc(COC(=O)C2CCN(C(=O)c3ccccc3C)CC2)c1OC | -4.4%
92 | C/C=C/c1ccc(OCC(O)CNCCc2ccc(OC)cc2)c(OC)c1 (stereo not drawn) | 11.7%
93 | C[C@]1(CO)CCC[C@@]2(C)C1CC[C@@H](CO)[C@@H]2CCc1ccoc1 (stereo partly drawn) | -0.3%
